Sm TGR inh: qHTS Assay for the Inhibitors of Schistosoma Mansoni Peroxiredoxins. Schistosoma mansoni thioredoxin glutathione reductase (TGR), Q962Y6. purified TGR, DTNB reduction, TNB absorbance 405 nm. Potency, µM (titrated, usually from 114 µM), without a hit: at the highest dose activity change, negative = inhibition, most hits filed as inhibitors. 360,000 compounds, 3% hits. AID 485364, 2010; also: nearly all actives have a fitted effect of over 60% in size
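First, TGR (20 nM dispensed) and NADPH were mixed with compound. Second, a 15 min room-temperature incubation followed. Third, further NADPH and then DTNB were added to start the reaction. Finally, TNB absorbance was monitored kinetically.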
Giardia FBPA inh: qHTS Assay for Inhibitors of Fructose-1,6-bisphosphate Aldolase from Giardia Lamblia; A8B2U2; purified Giardia FBPA; Potency, µM (titrated, usually from 59.6 µM), inactives show top-dose activity, negative = inhibition, most hits filed as inhibitors; 290,000 compounds, 0.71% hits; AID 2451, 2010; also: nearly all actives have a fitted effect of over 55% in size
Target sequence (A8B2U2 whole entry, looked up): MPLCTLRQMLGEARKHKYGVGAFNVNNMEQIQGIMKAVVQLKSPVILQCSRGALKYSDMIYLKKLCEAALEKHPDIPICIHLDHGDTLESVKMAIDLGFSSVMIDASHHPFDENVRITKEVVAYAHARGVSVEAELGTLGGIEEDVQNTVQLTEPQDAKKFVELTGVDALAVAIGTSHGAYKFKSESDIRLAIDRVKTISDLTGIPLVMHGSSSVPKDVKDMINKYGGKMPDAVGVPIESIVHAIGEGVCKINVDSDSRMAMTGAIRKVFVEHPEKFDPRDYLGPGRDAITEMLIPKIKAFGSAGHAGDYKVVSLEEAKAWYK
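Giardia FBPA (40 nM reagent) was preincubated 10 min at RT with compound (up to 57.5 uM final), then substrate plus GAPDH/TPI/NAD/arsenate coupling system with diaphorase/resazurin was added; resorufin fluorescence (525/598 nm) was read after 20 min.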
AmpC detergent: qHTS Inhibitors of AmpC Beta-Lactamase (assay with detergent) | P00811 | AmpC hydrolysis of nitrocefin, absorbance 480 nm, 0.01% Triton | Potency, µM (series often up to 114 µM), without a hit: at the top dose activity change, negative = inhibition, actives largely listed as inhibitors | 370,000 compounds, 0.041% hits;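 also: 0% = no-compound wells and -100% = no-enzyme wells; nearly all actives have a fitted effect of over 25% in size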
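AmpC (5.3 nM in the dispensed reagent) in 20 mM phosphate pH 7.0 with 0.01% (detergent screen) or 0.0001% Triton X-100 was preincubated with compounds for 15 min at room temperature. Nitrocefin was then added from an 800 uM solution, and hydrolysis was followed at 480 nm.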
AmpC no deterg: qHTS Inhibitors of AmpC Beta-Lactamase (assay without detergent). AID 485341, 2010. Potency, µM (series often up to 57.1 µM), without a hit: at the top dose activity change, negative = inhibition, most hits filed as inhibitors. 330,000 compounds, 0.52% hits. AmpC nitrocefin hydrolysis, absorbance 480 nm, 0.0001% Triton. P00811;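 also: plate controls were no compound for no effect and no enzyme for full effect; nearly all actives have a fitted effect of over 20% in size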
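AmpC (5.3 nM in the dispensed reagent) in 20 mM phosphate pH 7.0 with 0.01% (detergent screen) or 0.0001% Triton X-100 was preincubated with compounds for 15 min at room temperature. Nitrocefin was then added from an 800 uM solution, and hydrolysis was followed at 480 nm.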
Numbers without * were called inactive; ? = inconclusive; / = no result given; [ ] = remark or other dose. This is a sample that favours compounds with a hit; in the whole collection about 3.6% have one here. Calls follow the shape of the dose curve; as a rule, active = well fitted curve in the direction sought with a large enough effect; inconclusive = small, poorly fitted or top-dose-only effect, or another doubt; inactive = no such curve, though single readings can be large; an effect the other way counts as inactive or inconclusive. Unless noted, % is scaled to controls: 0 for no effect and ±100 for the full control effect; potency is read from the fitted curve at half-maximal effect.

SMILES	Sm TGR inh	Giardia FBPA inh	AmpC detergent	AmpC no deterg
CCCS(=O)(=O)c1ncc(Cl)c(C(=O)Nc2ccc(S(=O)(=O)Nc3ncccn3)cc2)n1	13µM*	-25%	1%	-14%
O=C(Cc1ccccc1)N/N=C/c1ccc(OC(=O)/C=C\c2ccco2)cc1	35µM*	0%	5%	-30%
O=S(=O)(c1ccc2ccccc2c1)N1CCN(c2ccc(O)cc2)CC1	/	/	/	10µM*
CC1(C)Cc2c(c(-c3ccco3)nc3sc4c(NCCCO)ncnc4c23)CO1	2µM*	-18%	3%	151%
CC(=O)Nc1ccc(NC(=O)c2nc(S(=O)(=O)Cc3cccc(C)c3)ncc2Cl)cc1	7.1µM*	/	-5%	0%
CO/N=C(\C(=O)N[C@@H]1C(=O)N2C(C(=O)O)=C(CSc3nc(=O)c(O)nn3C)CSC12)c1csc(N)n1 (stereo partly specified)	/	-1%	/	/
N/C(COc1cccc(Cl)c1)=N\NS(=O)(=O)c1ccccc1	-2%	3%	2%	0.32µM*
CCN(CC)C(=O)CCS(=O)(=O)c1cccc2nonc12	0%	2%	4%	-26%
O=C(/C=C/c1ccc(Cl)cc1Cl)c1ccc[nH]1	/	-2%	1%	-52%
CCOC(=O)N1CCC(NC(=O)c2ccc3c(c2)N(Cc2ccc(Cl)cc2)C(=O)c2ccccc2S3(=O)=O)CC1	1%	/	2%	/
CCN(CC)CCNC(=O)Nc1ccc2c(c1)N(Cc1ccccc1)C(=O)c1ccccc1S2	-3%	/	-4%	/
CCC(C(=O)NCc1ccccc1Cl)n1c(=O)c2cccn2c2ccccc21 (stereo unspecified)	-11%	/	-2%	/
Cc1ccc(NC(=O)c2cnccn2)cc1S(=O)(=O)N1CCCCCC1	/	/	/	3%
O=[N+]([O-])c1ccc(N/N=C/c2ccc(O)c(O)c2O)c(S(=O)(=O)N2CCOCC2)c1	/	10µM*	-11%	-58%
N#CC(C#N)=NNc1ccc([N+](=O)[O-])cc1	25µM*	1%	4%	-16%
CC(=O)Nc1ccc(NC(=O)CSc2nnc(-c3cccs3)n2N)cc1	0%	/	-19%	-10%
Cc1cc(C(=O)OCC(=O)N2c3ccccc3CC2C)c(C)o1 (stereo unspecified)	25µM*	-3%	5%	?
C=CS(=O)(=O)c1ccc(Oc2ccc(S(=O)(=O)C=C)cc2)cc1	2.5µM*	7%	-8%	-25%
Cc1nn(C)c(C)c1CS(=O)(=O)c1ccccc1	22µM*	9%	4%	-10%
CCOc1ccc(-c2cc(OC(=O)c3ccccc3)c3c(C)oc(C)c3c(=O)c2)cc1	50µM*	/	15%	/
COc1ccc(/C=C(/CC(=O)NCc2ccc(Cl)cc2)c2nc3ccccc3s2)cc1	3%	10%	3%	18µM*
Cc1cc(C)c(S(=O)(=O)NCCS(=O)(=O)N2CCN(c3ccccc3)CC2)c(C)c1	8%	/	20%	/
CCN1C=C(Cc2ccc(OC)cc2)C2=C(C1)C(c1ccc(OC)cc1)C(C#N)=C(N)O2 (stereo unspecified)	35µM*	-26%	1%	54%
Cc1ccc(-c2cc(C(F)F)n3ncc(C(=O)N4CCN(c5ccccn5)CC4)c3n2)cc1	1%	-3%	-6%	11µM*
O=C1CC(c2ccccc2)CC2=C1C(c1ccccn1)Nc1ccccc1N2 (stereo unspecified)	-4%	-3%	0%	-26%
SMILES	Sm TGR inh	Giardia FBPA inh	AmpC detergent	AmpC no deterg
CCN(CC)S(=O)(=O)c1ccc(NN=C(C#N)C#N)cc1	7.9µM*	25%	3%	-48%
CCCn1c(=O)n(C)c(=O)c2c(SCC(=O)NCC(c3ccccc3)N(C)C)nc(CC(C)C)nc21 (stereo unspecified)	-1%	/	-5%	44%
Cc1ccc(-c2cc(C(=O)Oc3ccccc3)c3cc(C)ccc3n2)cc1	-1%	/	0%	/
CCC1=C(OC(=O)N(CC)CC)N2C(=O)OC(=NCCOC)[C@]2(C)[C@H]2C1=CC[C@H]1C(=O)NC(=O)[C@H]12	/	-4%	/	/
COC(=O)C1=COC(C)C2CN3CCC4(C(=O)Nc5ccccc54)C3CC12 (stereo unspecified)	4%	-8%	2%	20%
O=C(CCl)Nc1cccc(Oc2cnccn2)c1	11µM*	12%	?	-15%
CCCCC(=O)c1ccc(O)cc1	-17%	4%	-10%	-22%
C=C(C(=O)Oc1ccccc1C(C)(C)C)c1ccccc1	-6%	/	5%	-2%
O=C(N/N=C(\c1ccccc1)c1cccnc1)c1cc(O)ccc1O	40µM*	-25%	2%	-29%
CCN(Cc1ccncc1)Cc1c(O)ccc2cc(Br)ccc12	1.8µM*	8.9µM*	-4%	-56%
CCc1ccccc1NC(=O)c1cccc(NC(=O)/C=C/c2ccco2)c1	20µM*	-10%	0%	-32%
COc1cc(NCc2ccc3nc(N)nc(N)c3c2C)cc(OC)c1OC	/	5.6µM*	/	/
CC(C)c1ccc(C2CC(=O)N3CN(C)CSC3=C2C#N)cc1 (stereo unspecified)	-29%	?	?	-23%
Cc1cc(Cl)n2c(nc3ccccc32)c1C#N	3.2µM*	-7%	4%	-22%
COc1cccc(NC(=O)Cn2c(=O)n(CCCCC(=O)NCCc3ccccc3)c(=O)c3ccccc32)c1	-1%	/	8%	/
COc1ccc(SCC(c2ccccc2)N2CCN(CC(C)C)CCC2=O)cc1 (stereo unspecified)	/	-2%	/	/
O=C(Nc1ncc([N+](=O)[O-])s1)c1cccs1	-21%	0%	-12%	-15%
CCN(CC)S(=O)(=O)c1cc(C(=O)NCCN2CCOCC2)ccc1Cl	9%	1%	-9%	-11%
CCC(C(=O)n1cccc1C#N)c1ccccc1C (stereo unspecified)	50µM*	/	6%	-11%
O=C(CC1C(=O)NCCN1Cc1ccc(Cl)c(F)c1)NCC1CCOCC1 (stereo unspecified)	40µM*	-27%	-7%	22%
Cc1ccc(-c2nc(CS(=O)CC(=O)NCCc3ccc(Cl)cc3)c(C)o2)cc1 (stereo unspecified)	-5%	/	-4%	/
O=C(Nc1cccc(Cl)c1)OCC#CCCl	/	7.1µM*	/	/
Cn1c(=O)c2c(ncn2CCN(CCO)Cc2ccccc2)n(C)c1=O	45µM*	-3%	-13%	0%
O=C(CCSCc1cccc(F)c1)NCCc1ccccc1	0%	15%	4%	1%
COc1cc(N=Nc2cccc(S(N)(=O)=O)c2)c2ccccc2c1N	56µM*	?	-15%	-32%
